Rows were chosen to be rich in hits. Some 0.55% of all compounds tested hit in one or more screens of this group.
USP1 inh: Inhibitors of USP1/UAF1: Primary Screen | Ubiquitin carboxyl-terminal hydrolase 1 (Homo sapiens), O94782 | recombinant USP1/UAF1, Ub-Rhodamine cleavage fluorescence | Potency, µM (top dose mostly 57.1 µM), without a hit: at the highest dose activity change, negative = inhibition, hits mostly inhibitors | hit rate 0.23% among 390,000 | AID 743255, 2014; further: on the % scale 0 is the no-effect control and ±100 the full control effect; nearly all actives have a fitted effect of over 60% in size
Target sequence (O94782 whole entry, looked up): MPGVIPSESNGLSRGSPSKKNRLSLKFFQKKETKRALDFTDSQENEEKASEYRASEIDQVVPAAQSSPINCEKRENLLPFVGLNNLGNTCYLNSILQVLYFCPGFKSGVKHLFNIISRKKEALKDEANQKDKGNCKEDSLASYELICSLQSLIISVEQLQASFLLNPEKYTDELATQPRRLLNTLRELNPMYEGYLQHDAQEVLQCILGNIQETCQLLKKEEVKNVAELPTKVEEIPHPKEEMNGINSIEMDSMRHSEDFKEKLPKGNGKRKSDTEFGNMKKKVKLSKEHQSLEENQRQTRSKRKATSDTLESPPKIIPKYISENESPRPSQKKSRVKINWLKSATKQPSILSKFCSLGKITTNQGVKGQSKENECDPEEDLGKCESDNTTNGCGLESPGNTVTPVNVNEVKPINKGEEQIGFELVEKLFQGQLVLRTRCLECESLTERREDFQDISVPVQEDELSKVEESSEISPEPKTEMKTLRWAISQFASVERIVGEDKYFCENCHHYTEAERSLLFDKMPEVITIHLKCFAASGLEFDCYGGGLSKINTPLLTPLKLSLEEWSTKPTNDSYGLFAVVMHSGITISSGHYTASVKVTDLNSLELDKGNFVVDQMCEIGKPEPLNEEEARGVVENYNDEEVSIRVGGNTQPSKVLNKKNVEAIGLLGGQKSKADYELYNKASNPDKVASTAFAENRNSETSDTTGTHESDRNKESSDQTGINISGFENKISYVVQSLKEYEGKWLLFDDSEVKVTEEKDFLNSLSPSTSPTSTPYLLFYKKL
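1 nM enzyme complex + cpd, 15 min RT; start with Ub-Rho 150nM final; kinetic fluorescence ex 480/em 540, 6 reads q60 s. Buffer 50mM HEPES pH 7.8, 0.5mM EDTA, 0.1 mg/ml BSA, 1mM TCEP, 0.01% Tween-20.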
EPAC2 agonist: qHTS for Agonist of cAMP-regulated guanine nucleotide exchange factor 4 (EPAC2): primary screen. Rap guanine nucleotide exchange factor 4 (Homo sapiens), Q8WZA2. Potency, µM (doses to about 154 µM), inactives show top-dose activation, usual class: activators. EPAC2 activation, biochemical qHTS; response scale: 100% = 6.5 mM cAMP response. hit rate 0.079% among 360,000; further: nearly all actives have a fitted effect of over 50% in size
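Each well held 100 nM EPAC2, 250 nM RAP1B-BODIPY-GDP and 50 uM GDP. Fluorescence, read at 5-min intervals to 30 min, was referenced to a 6.5 mM cAMP positive control.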
GLP1R cytotox: qHTS of GLP-1 Receptor Inverse Agonists: Cytotox Screen; AID 624418, 2012; Potency, µM (series often up to 38.3 µM), without a hit: top-dose activity change, negative = inhibition, hits mostly inhibitors; HEK293 cAMP-luciferase reporter cells, luminescence, 24 h; hit rate 0.13% among 410,000;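 further: loss of luciferase light is scored as toxicity; on the % scale 0 is the no-effect control and ±100 the full control effect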
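Luminescence readout: signal drop marks cytotoxicity. Plated cells grew 12 h at 37 °C, 5% CO2, received 23 nL compound for 24 h, then got luciferase reagent, read after 12 min at RT.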
EPAC2 antagonist: qHTS for Antagonist of cAMP-regulated guanine nucleotide exchange factor 2 (EPAC2): primary screen. Rap guanine nucleotide exchange factor 4 (Homo sapiens), Q8WZA2. hit rate 0.18% among 360,000. Potency, µM (series often up to 114 µM), for the others: top-dose activity, negative = inhibition, most hits filed as inhibitors. EPAC2 GEF exchange of Rap1B-BODIPY-GDP, fluorescence; further: on the % scale 0 is the no-effect control and ±100 the full control effect; nearly all actives have a fitted effect of over 45% in size
EPAC1 agonist: qHTS for Agonist of cAMP-regulated guanine nucleotide exchange factor 3 (EPAC1): primary screen; EPAC1 agonist qHTS, biochemical assay; response scale: 100% = response to 6.5 mM cAMP; Potency, µM (series often up to 154 µM), without a hit: at the top dose activation, usual class: activators; hit rate 0.073% among 360,000; further: nearly all actives have a fitted effect of over 60% in size
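Normalized to 6.5 mM cAMP, activity reflects EPAC1-catalysed release of BODIPY-GDP from Rap1B, followed kinetically over 30 min at 480 nm excitation, 540 nm emission. Reaction contained 100 nM EPAC1, 250 nM Rap1B-BODIPY-GDP, 50 uM GDP.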
EPAC1 antag: qHTS for Antagonist of cAMP-regulated guanine nucleotide exchange factor 3 (EPAC1): primary screen. EPAC1 GEF assay, Rap1b-BODIPY-GDP exchange fluorescence. Potency, µM (titrated, usually from 115 µM), for the others: at the highest dose activity change, negative = inhibition, hits mostly inhibitors. hit rate 0.14% among 360,000. AID 720709, 2013;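 further: plate controls were vehicle for no effect and positive control for full effect; nearly all actives have a fitted effect of over 50% in size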
An asterisk follows results filed as active; ? = inconclusive; · = not tested or not shown; ! = not active in a repeat; [ ] = dose if it differs, or a comment. The call rests on the fitted dose curve; in most records, active means well fitted curve in the direction sought with a large enough effect; inconclusive means small, poorly fitted or top-dose-only effect, or another doubt; inactive means no such curve, though single readings can be large; an effect the other way counts as inactive or inconclusive. Potency means the concentration at half of the fitted maximal effect.

SMILES | USP1 inh | EPAC2 agonist | GLP1R cytotox | EPAC2 antagonist | EPAC1 agonist | EPAC1 antag
Cc1ccc(Cn2c(CN3CCC(C(=O)NCCc4ccccc4)CC3)cc3ccccc32)cc1 | -12.5% | · | ? | · | · | ·
COc1ccc(Cl)cc1S(=O)(=O)Nc1cccc(-c2ccc(N3CCCC3)nn2)c1 | -12.5% | · | -12.1% | · | · | ·
CN1CCc2c(sc3c2C(=O)NC(c2ccc(OC(=O)c4ccc(C(C)(C)C)cc4)cc2)N3)C1 (centres undefined) | 31.6µM* | · | 39.7% | · | · | ·
CC(=O)Nc1ccc(C2=NNC(=Nc3cccc(S(=O)(=O)N(C)C)c3)SC2)cc1 | 10µM* | -16.6% | ? | -2.4%[57.1 µM] | -13.0% | -12.8%
COc1cc2cc(Oc3ccc4ccc(=O)oc4c3)c(=O)oc2cc1O | 4.5% | 0.9% | -3.8% | 9.8% | 79.4µM* | 50.1µM*
CN1/C(=C\C=C(/C#N)C(=O)Nc2ccccc2F)C(C)(C)c2ccccc21 | -14.6% | 100µM* | 113.3% | 49.7% | ? | 16.0%
O=C(NCc1ccc(OC(F)(F)F)cc1)c1cccc2c1C(=O)c1ccc(N3CCC(Cc4ccccc4)CC3)cc1S2(=O)=O | 389.6% | -12.4% | 12.0% | 32.1% | 17.0% | -2.9%
COc1ccc(-c2noc(N3CCC(C(=O)Nc4ccccc4Cl)CC3)n2)cc1 | -7.4% | 4.5% | 3.9% | 8.6% | -17.3% | -8.2%
O=C1C(NS(=O)(=O)c2cccs2)=C(N2CCOCC2)C(=O)c2ccccc21 | -20.8% | -0.9% | -52.9% | -13.7% | 5.6% | -24.3%
Cc1cc(OC(=O)c2c(C)cc(OC(=O)c3c(C)cc(O)cc3O)cc2O)cc(O)c1C(=O)O | -10.8% | 2.2% | 9.8% | -2.7% | -6.0% | 56.2µM*
Cc1ccc(S(=O)(=O)N2[C@@H](c3ccc(C(C)(C)C)cc3)C(C(=O)O)=CC[C@H]2c2cccs2)cc1 | -12.5% | -9.0% | 0.9% | 31.6µM* | -4.0% | -16.2%
O=C(O)C(c1ccccc1)N1C(=O)/C(=C\c2ccc(-c3ccc(Br)cc3)o2)SC1=S (centres undefined) | -3.8% | -21.2% | 2.0% | 85.7% | 6.5% | -6.1%
CCOC(=O)C1=C(C)NC(C)=C(C(=O)OCC)C1 | 22.4µM*! | 1.0% | 1.9% | 4.8% | ? | 10.0%
CCCCCc1c(-c2ccccc2F)ncn1CCc1ccccc1OC | · | -0.5% | -10.8% | ? | -9.1% | -20.5%
CN(C)CCCN(C(=O)CCOc1ccccc1)c1nc2ccc(F)cc2s1 | -1.1% | 7.1% | 10µM* | -4.9% | 2.8% | -2.2%
CCN1CCN(c2cc(N3CCN(C(=O)c4ccco4)CC3)c3c4c(onc24)-c2ccccc2C3=O)CC1 | ? | -4.0% | 2.7% | -0.2% | 12.3% | ?
FC(F)(F)c1ccccc1Cc1c(-c2ccc(Cl)cc2)nc2ccc(Cl)cn12 | · | -0.3% | -7.5% | 56.2µM* | 8.1% | -19.7%
COc1ccc(/C=C2\SC(=S)N(NS(=O)(=O)c3ccc(C)cc3)C2=O)c(OC)c1 | -23.8% | -17.9% | -17.0% | -12.8% | -0.9% | ?
Cc1ccc(NC(=O)c2sc(-n3nc(C)c(CCC(C)C)c3C)nc2C)cc1C | -23.9% | · | 3.4% | · | · | ·
C/C(=C\C(=O)c1ccccc1)Nc1ccc(O)cc1 | -13.2% | 3.0% | -14.4% | 3.0% | 20.5% | 70.8µM*
CC(C)(C)C(=O)/C=c1\s/c(=C\c2ccc(-c3ccc([N+](=O)[O-])cc3)o2)c(=O)n1CC(=O)NC(N)=O | 7.94µM* | 7.5% | 8.3% | 28.5% | -8.2% | 18.9%
COc1cccc(-n2c(C)nc3c(cnn3-c3ccc(C)c(C)c3)c2=O)c1 | -18.4% | · | 3.9% | · | · | ·
Cc1cccc(-c2nc(C)c(CCNC(=O)c3cccs3)s2)c1 | -9.9% | · | -0.8% | · | · | ·
N#C/C(=C/c1ccc(N2CCCCC2)o1)c1cccc(F)c1 | 17.8µM* | -1.2% | -22.1% | 8.1% | -8.1% | 7.7%
CCC(C(=O)Nc1ccccc1C(=O)OC)n1c(C)c2cnn(-c3ccccc3)c(=O)c2c1C (centres undefined) | -20.8% | · | 2.0% | · | · | ·
SMILES | USP1 inh | EPAC2 agonist | GLP1R cytotox | EPAC2 antagonist | EPAC1 agonist | EPAC1 antag
O=C(O)/C=C1\NC(=O)c2ccccc21 | -13.1% | 8.6% | 6.2% | -1.4% | 0.0% | -16.5%
CCOc1ccc2c(c1)c(=O)c(C(=O)c1ccc3c(c1)OCO3)cn2Cc1cccc(F)c1 | -21.7% | · | -13.5% | · | · | ·
Cc1cc(C)cc(OCC(=O)N2CCC(c3nc4ccccc4o3)CC2)c1 | -23.7% | · | -3.9% | · | · | ·
O=C(O)CCN1C(=O)/C(=C\c2cccc(Oc3ccccc3)c2)SC1=S | ? | 7.8% | 17.4% | 79.4µM* | 3.2% | ?
O=C(COC(=O)C1CCN(c2ccc(C(F)(F)F)cn2)CC1)Nc1ccc(Cl)cc1 | -13.8% | 3.3% | 5.1% | -9.9% | 5.7% | -22.5%
Cn1cccc1/C=C1\CCC/C(=C\c2cccn2C)C1=O | 22.4µM* | -20.6% | 77.5% | ? | 100µM* | 19.1%
N#Cc1c(Nc2ccc(F)cc2)sc(C(=O)c2ccccc2)c1N | -27.1% | 2.2% | -6.0% | -12.3% | -2.5% | -21.5%
COc1ccccc1/C=C1\SC(=S)N(CCC(=O)Nc2ccc(C(=O)O)c(O)c2)C1=O | -25.5% | 6.7% | -18.6% | -10.0% | 3.7% | 50.1µM*
COc1ccccc1Cn1c(=O)oc2ccc(C)cc21 | -19.3% | 6.4% | 9.2% | 28.2µM* | -7.2% | -13.9%
COc1ccccc1CNC(=O)C1CCN(c2nn3c(=O)cc(C)nc3s2)CC1 | 4.4% | · | 0.1% | · | · | ·
COc1cc(/C=C2\SC(=S)N(C(Cc3ccccc3)C(=O)O)C2=O)ccc1O (centres undefined) | -24.4% | 12.2% | 10µM* | -30.0% | -6.2% | -18.3%
CCCCn1c(NS(=O)(=O)c2ccc(C)cc2)c(S(=O)(=O)c2ccccc2)c2nc3ccccc3nc21 | 28.2µM* | -22.1% | 41.8% | -1.0% | 1.8% | ?
NC(=S)NN=C(c1ccc(F)cc1)C1CC1 | -7.6% | 24.9% | 10µM* | 1.0% | 4.4% | 0.6%
O=C(Cn1cc(S(=O)(=O)N2CCN(c3ccccc3F)CC2)c2ccccc2c1=O)Nc1cccc(C(F)(F)F)c1 | -24.0% | · | -1.5% | · | · | ·
O=C1N=c2ccccc2=C1c1sc(Nc2ccc(O)cc2)nc1O | -18.3% | 1.0% | -4.6% | -26.9% | -3.7% | 44.7µM*

Bioassay records (PubChem)
